Laboratory results as given in the supplement of paper PMC11417369.
Whole data set: some 25,000 sequences, median “ln(normalized median fluorescence intensity)” near 9.3, cut for the highest 2% near 10. This is one part of a sample in which the highest values are shown more often than they occur.

What follows are sequences tested on PF3D7_0420300 AP2 domain 1 (GST-tagged) (assay: gcPBM binding intensity (ln(normalized median fluorescence intensity)); higher = stronger DNA binding).
How it was run: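 Probes on an Agilent 4 × 180k array were primer-extended, double-stranded and 36 bp long, taken from intergenic genomic regions, with negative controls added. GST-tagged P. falciparum DNA-binding domains from E. coli, about 25 μg on average, were applied to the array for 1 h in 1× PBS containing 1% milk, 0.2 mg/ml BSA, 0.5% salmon testes DNA and 0.03% Triton X-100. Binding intensity, obtained after Alexa488 anti-GST antibody detection and a 488 nm scan, is the highest Masliner-normalised natural-log median intensity across replicate spots of either probe orientation.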

Sequence | gcPBM binding intensity (ln)
TCTTAAAAAATAGGGACACGTAAATATAATATATAA [CACACA_negctrl_site554] | 9.4
TTTTATGAAAAGTATTGTACGTATAATTTATATGTA [XGTACX_site1639] | 9.04
AAAAAAAAAAAAAAGACACACATATATATATATATA [CACACA_site633] | 9.15
TAAACACCCATATAAACACACATATAAACACCCATA [CACACA_site5382] | 9.84
TCTTTTAAATAACAACATAAATAAATAAATAAATAA [GTGCAC_negctrl_site319] | 9.01
AGCAAAAATTAAATAAATAAATATATATATATATAT [TGCATGCA_negctrl_site449] | 9.12
TATAAGAGAATATATACACACAAAAATAAATACAGT [CACACA_site5000] | 10.3
AACAAACACAGACACACACACACACTAATATGATTA [CACACA_site8770] | 10.2
ATTAAACATAAATATGCACACATATACATATATTCA [CACACA_site8850] | 9.4
TTTCTTAAAATGTTATGTACATATTTCGTTTCAAAG [XGTACX_site6102] | 9.01
AAGGGGTAAAGAAAAACACACAAAAAATAAAAATAT [CACACA_site361] | 9.65
ATAAATACTAAAAATGAAATATAGAAAATAGCAATA [CACACA_negctrl_site501] | 9.61
AAATATAAAAAATATACACACATATATAATATATAT [CACACA_site2963] | 9.55
TATACAATCTATATAACACACATATTTATATAAAAT [CACACA_site1797] | 9.46
AATACATACATACATACATGCATATATATATATATA [TGCATGCA_site462] | 9.42
ATTTCACAGAGACACACACACAATATATTTCCTTTT [CACACA_site7773] | 9.94
AAATAAAGGAAATAAAAAGAAACCAATTTCGAATAT [CACACA_negctrl_site953] | 9.57
TATAAAAAATATAATTGTACATAAAGGTTAAAATGT [XGTACX_site6138] | 9.47
AAAAAAAAAAAATAATGTACATATGTATTTGAGAAA [XGTACX_site3572] | 9.23
TTAATATAACTTTTTGCACACTTAATTTTTTTTTTT [CACACA_site3364] | 9.44
ATAATCCTGAAACACACACACACACCCATAAATAAA [CACACA_site481] | 10.1
TTGATTTCATTTTAAGTGCATAACTAATATTATATA [GTGCAC_site9713] | 9.14

Sequence | gcPBM binding intensity (ln)
ATTAGTTTTATATATAGTACATATAATTTTGAAGGT [XGTACX_site7445] | 9.2
AAAAGTTTTATTTAAATGAATTAATCTTTACTATAT [CACACA_negctrl_site282] | 9.07
TTATGGTTATACATATGTACATATATATATATATAT [XGTACX_site1494] | 9.29
AAATATATATATAGTACATGCAGTAGATAATTTAAT [TGCATGCA_site299] | 9.51
GTTTCCTTAATATTCACACACATATCTATAATATAT [CACACA_site6959] | 9.87
CATGCAAAAAATTCCACACACACACCCACATATAAA [CACACA_site1229] | 9.92
TAATATTATTATTTTACACACTTTTTTCCTTTTATC [CACACA_site2457] | 9.45
AAGATAAAATAATAAAGTACACATATAAATTGAAAA [XGTACX_site2113] | 9.42
TAATAATCCACAAGCACACACACACCCATATATATA [CACACA_site1267] | 10
AAAAAATAAATAAATACACACAAATCTATATTTATA [CACACA_site7243] | 9.51
TAATAGTTATAAAATACACACCAGGCATGATAAATG [CACACA_site4335] | 9.5
TAAATATTATATTTATGTACATAAGTTTTTTTTAAT [XGTACX_site3559] | 9.08
AAAGAAATAAGGTGCACACATATACAGATATATATA [CACACA_site4399] | 9.66
AAAAAAAATAGACACACACACATACACATAAATATA [CACACA_site7742] | 10.1
TAAATAAATTTATACACACACACACCGATATATATA [CACACA_site4622] | 10.1
ATTATATATAATATAGTGCATGTAAAAAATAAAACA | 9.48
AATAAAAAGTAATAATAACGTATAATTTATTATACT [TGCATGCA_negctrl_site414] | 9.14
TTTATTTATTAATACACACACACACCCAGACAAAAT [CACACA_site4292] | 10.2
AAAAAAAAAAAAAATACACACAAATAATAAAAATAA [CACACA_site1431] | 9.85
AAAAACAAAAAAGAAGCACACATATATATATATATA [CACACA_site8779] | 9.6
TAAATGTAAAACGAAATGCACACTATGGAAAATATA [CACACA_site724] | 9.66
CGCACTAAAAAACACACACACACACCCATATATATA [CACACA_site4152] | 10.3

Sequence | gcPBM binding intensity (ln)
TATATTTATTATAACACACACATATAAATATTATAG [CACACA_site6726] | 9.67
CAATCATTTTATTGTTGTACAGTAATTATGAATTCA [XGTACX_site7508] | 9.03
TTTTTATTTTTTTACAGTACATAAAATAAATAAATA [XGTACX_site6596] | 8.84
TATATATTATAAAAGAGTACAGAAAGAAAAAAAAAT [XGTACX_site8305] | 9.54
TGGTAATACCCATACACACACACATACCCATATATA [CACACA_site5509] | 10.1
CATATAAAAATGTGCACACACACACCGATATATATT [CACACA_site4940] | 10.1
AATATAAGGATATATACACACATAAATACATACATA [CACACA_site7859] | 9.89
GCTAGTTTTTTTTGGCGTACAGTACCGGTTTACTTT [XGTACX_site2606] | 9.42
TATACACGCGGACACACACACACACGCAAAAAAAAA [CACACA_site6377] | 10.1
GAACGAAACTTTCTTACACACATTGAAATTTTTTTC [CACACA_site1779] | 9.62
AAAAAAAAAAAAAACACACACACACGCATAAATATA [CACACA_site6217] | 10.1
TATATATAAAAATATACACACACAAATGTATATATA [CACACA_site7956] | 9.54
TATAATAAAATTTTTACACACTTTAAAAAAAAAAAA [CACACA_site524] | 9.06
AACCACATACATATAACACACATATACAATATATAT [CACACA_site8607] | 9.65
AAAAACTATTGTAGGACACACAAAATTCCAATTTTA [CACACA_site1701] | 9.41
AATGAAAATAAATTAACACACAATTTTAATATTGTT [CACACA_site1306] | 9.32
TAATAAAAGATATATACACACAAATAAATAAATAAA [CACACA_site7818] | 9.72
AACATACATAGACACACACACACACGCACACGCACA [CACACA_site6373] | 10.3
AAAATTCTTCGGGGGAGTACAAGGATATTCTACGTT [XGTACX_site3974] | 9.53
TATATTTATTATAATTGTACATAAAATAAACTAAGA [XGTACX_site4318] | 9.19
TAAAGGCAAACAAACACACACACATATATACATATA [CACACA_site2123] | 10.2
ATATATATATAATTATATAAAATATATCATATGTTA [XGTACX_negctrl_site47] | 9.15

Sequence | gcPBM binding intensity (ln)
ATAATTAACAAATACACACACACACGCCCACAAAAA [CACACA_site6389] | 10.2
AGCTCTTGTCATTTTGCACACACACCCGTATAGGTT [CACACA_site3056] | 10
TGCAACAAAATAAACACACACACACCCCCACAAAAA [CACACA_site3388] | 10.3
CCTTTATATTATAAAAGTACATAATATTTTATAAGT [XGTACX_site1629] | 8.96
AAAAAAAAAAAAAACACACACACACCCAAATACATA [CACACA_site708] | 9.87
AACATACATAAACACACACACACACCCACAGAGACA [CACACA_site4430] | 10.4
GGTGGTAAAAAACCTGCATGTCGAAATATTAAATAC [TGCATGCA_site33] | 9.25
TAAATATATATTATATGTACTTATATATATATATAT [XGTACX_site4448] | 9.13
TTCCCATGTAATATTAAACACACACCCATATAACAC [CACACA_site7905] | 9.76
TATATATATATATATACATGCATACATATACATACA [TGCATGCA_site897] | 9.14
AAAAAATCAAAACACACACACACACCCAAAAAAAAA [CACACA_site1444] | 10.1
CATATACTCGGACACACACACACACCGACAAAAAAA [CACACA_site4433] | 10.1
TATACTCAGAAACACACACACACACCCAAAAAAAAA [CACACA_site4434] | 9.97
TGATATTTTATTATTAAAATATATACATATATATAT [CACACA_negctrl_site1456] | 9.26
AACATATAAAAATATGCACACACAGGAATACAAACA [CACACA_site8127] | 10.3
TATATAGTAATATATACACACACTTGTCTTGTAAAA [CACACA_site990] | 9.56
TATATATGTATCATTACACACATGTATACTTATTTG [CACACA_site4138] | 9.71
TATTATTCTACTATTATATTCTATATTATTTATAGT [CACACA_negctrl_site499] | 9.37
TGAATTCGTCAAAAGCGTACATATAATATCTTCTTG [XGTACX_site8842] | 9.19
TATATAAAGATATATACACACAAAAAAAAAAAAAAA [CACACA_site6778] | 9.32
TTTTGCGAAAAAAGGTGTACTGTAAATATATTGAGG [XGTACX_site8941] | 9.09
AAAAAAAAAAAACACACACACACACTAGTATATAAA [CACACA_site4783] | 10.2
